Inconclusive results are not listed. Calls of active or inactive are those of the source. The calls were made as follows: active = hit-call score of the fitted dose curve at least 0.9, where 1 is the maximum; inconclusive = response in the unintended direction; inactive = score below 0.9.
Key:
[1] = TOX21_p53_BLA_p2_viability: Viability Assessment in the Tox21 HCT-116 p53 Agonism Beta-lactamase Assay, Phase 2 (AID 2283591);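 also: compound exposure lasted 16 h at 37 °C; actives lower the ATP signal meaning cytotoxicity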
How it was run: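 HCT-116 p53-bla cells (4000/well) rested 5 h at 37C, then received compounds in DMSO (217-fold dilution) for 16 h at 37C, 5% CO2. After the CCF4 read, CellTiter-Glo was added; ATP luminescence was read after 30 min at room temperature.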

[2] = TOX21_p53_BLA_p4_viability: Viability Assessment in the Tox21 HCT-116 p53 Agonism Beta-lactamase Assay, Phase 4 (AID 2283597);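 also: hits lower the luminescence signal meaning cytotoxicity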
How it was run: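 HCT116 p53-bla cells (4000/well) rested 5 h at 37C, then received compounds in DMSO (217-fold dilution) for 16 h at 37C, 5% CO2. CellTiter-Glo was added after the CCF4-AM read, and luminescence was read after 30 min at room temperature.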

[3] = target: Cellular tumor antigen p53 (Homo sapiens) (UniProt P04637); experiment: TOX21_p53_BLA_p5_ratio: Tox21 HCT-116 p53 Agonism Beta-lactamase Assay, Ratio, Phase 5 (AID 2283599)
How it was run: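 HCT-116 cells carrying a p53-inducible beta-lactamase reporter were seeded at 4000 cells/well and dosed after 5 h with compound in DMSO (217-fold dilution). After 16 h at 37C, CCF4-AM substrate was added for 2 h, and the 460/530 nm emission ratio was scored as gain-of-signal versus DMSO.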

[4] = target: Cellular tumor antigen p53 (Homo sapiens) (UniProt P04637); experiment: TOX21_p53_BLA_p3_ratio: Tox21 HCT-116 p53 Agonism Beta-lactamase Assay, Ratio, Phase 3 (AID 2283596)
How it was run: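 HCT116 p53-bla cells (4000/well) given compound in DMSO (217-fold dilution) after 5 h, incubated 16 h at 37C. CCF4-AM substrate 2 h at room temperature; 460/530 nm emission ratio, gain fitted against DMSO.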

[5] = target: Cellular tumor antigen p53 (Homo sapiens) (UniProt P04637); experiment: TOX21_p53_BLA_p4_ratio: Tox21 HCT-116 p53 Agonism Beta-lactamase Assay, Ratio, Phase 4 (AID 2283601)
How it was run: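 HCT116 cells carrying an inducible beta-lactamase reporter were plated at 4000 cells/well, rested 5 h, then exposed to compounds in DMSO (217-fold dilution) for 16 h at 37C. CCF4-AM substrate was loaded 2 h at room temperature; 460/530 nm emission ratio scored gain-of-signal versus DMSO.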

[6] = TOX21_p53_BLA_p5_viability: Viability Assessment in the Tox21 HCT-116 p53 Agonism Beta-lactamase Assay, Phase 5 (AID 2283600)
How it was run: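 Cells were plated at 4000/well, rested 5 h at 37C, then given compounds in DMSO (217-fold dilution) for 16 h at 37C, 5% CO2. Following the CCF4-AM beta-lactamase read, CellTiter-Glo was added and luminescence was read after 30 min at room temperature.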

Measured: AC50

Sequence of Cellular tumor antigen p53 (Homo sapiens) (P04637 whole entry, looked up): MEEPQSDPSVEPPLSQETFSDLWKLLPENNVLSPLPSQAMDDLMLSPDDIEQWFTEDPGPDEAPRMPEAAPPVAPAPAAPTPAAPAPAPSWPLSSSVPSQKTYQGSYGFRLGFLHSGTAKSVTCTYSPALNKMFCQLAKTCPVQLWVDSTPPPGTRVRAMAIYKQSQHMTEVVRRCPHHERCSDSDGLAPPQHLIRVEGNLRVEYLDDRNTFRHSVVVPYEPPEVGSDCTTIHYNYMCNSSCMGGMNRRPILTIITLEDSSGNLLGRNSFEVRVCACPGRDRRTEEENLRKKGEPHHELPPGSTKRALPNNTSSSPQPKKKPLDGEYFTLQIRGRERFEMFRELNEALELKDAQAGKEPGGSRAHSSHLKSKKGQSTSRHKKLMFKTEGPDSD

CC(=C(CCO)SSCC1CCCO1)N(C=O)Cc1cnc(C)nc1N (stereo not drawn)
inactive: [1] | [2] | [3]

CC(C)CCCO
inactive: [1] | [4] | [5]

OCCOCC#CCOCCO
inactive: [1] | [4] | [6] | [5]

N[C@@H](C(=O)N[C@@H]1C(=O)N2C(C(=O)O)=C(CSc3cn[nH]n3)CS[C@H]12)c1ccc(O)cc1
inactive: [1] | [2] | [3] | [6]

CNCCCN1c2ccccc2CCc2ccccc21
inactive: [1] | [2] | [6] | [5]

O=c1[nH]cnc2ccccc12
inactive: [1] | [2] | [3] | [6] | [5]

NC(=S)Nc1cccc2ccccc12
inactive: [1] | [2] | [3] | [5]

O=C(O)c1ccc(CO)o1
inactive: [1] | [2] | [6] | [5]

O=C(O)c1cc2ccccc2c(Cc2c(O)c(C(=O)O)cc3ccccc23)c1O
inactive: [1] | [2] | [3] | [6] | [5]

Cc1onc(-c2ccccc2)c1C(=O)N[C@@H]1C(=O)N2[C@@H]1SC(C)(C)[C@@H]2C(=O)O
inactive: [1] | [2] | [5]

NS(=O)(=O)c1cc2c(cc1Cl)NC(CSCc1ccccc1)=NS2(=O)=O
inactive: [1] | [3]

COc1cc2nc(N3CCN(C(=O)C4CCCO4)CC3)nc(N)c2cc1OC (stereo not drawn)
inactive: [1] | [2] | [3] | [6] | [5]

O=P(O)(O)C(O)(Cc1cnc2ccccn12)P(=O)(O)O
inactive: [1] | [3]

Nc1nc2c(ncn2CCC(CO)CO)c(=O)[nH]1
inactive: [1] | [2] | [6]

Cn1ccc2cc3c(cc21)CCN3C(=O)Nc1cccnc1
inactive: [1] | [2] | [3] | [5]

CC(=O)CC(c1ccc([N+](=O)[O-])cc1)c1c(O)c2ccccc2oc1=O (stereo not drawn)
inactive: [1] | [2] | [3] | [5]

COc1ccccc1OCCNCC(O)COc1cccc2[nH]c3ccccc3c12 (stereo not drawn)
inactive: [1] | [3]
active: [2] 36.8 µM | [5] 41.9 µM

CC(=O)N=c1sc(S(N)(=O)=O)nn1C
inactive: [1] | [2] | [3] | [6] | [5]

OC1OC[C@@H](O)[C@H](O)[C@@H]1O (stereo partly drawn)
inactive: [1] | [2] | [5]

CC1(C)[C@@H](OC(=O)CCC(=O)O)CC[C@]2(C)[C@H]3C(=O)C=C4[C@@H]5C[C@@](C)(C(=O)O)CC[C@]5(C)CC[C@@]4(C)[C@]3(C)CC[C@@H]12
inactive: [1] | [3] | [6]

O=C1c2c(O)cccc2C([C@@H]2O[C@H](CO)[C@@H](O)[C@H](O)[C@H]2O)c2cc(CO)cc(O)c21 (stereo partly drawn)
inactive: [1] | [2] | [3] | [6] | [5]

Nc1ccc2c3c(cccc13)-c1ccccc1-2
inactive: [1] | [2] | [6]

CC(=O)Nc1cccc(C)c1
inactive: [1] | [2] | [6] | [5]

O=C1C=CCCC1
inactive: [1] | [3] | [6]

O=C1NC2CCCCN2C12CCN(CCCN1c3ccccc3CCc3ccc(Cl)cc31)CC2 (stereo not drawn)
inactive: [5]
active: [1] 37.5 µM | [2] 43 µM

CNS(=O)(=O)CCc1ccc2[nH]cc(C3CCN(C)CC3)c2c1
inactive: [1] | [2] | [6] | [5]

CSc1ccc(C(=O)c2[nH]c(=O)[nH]c2C)cc1
inactive: [1] | [3] | [6]

O=[N+]([O-])c1ccc2[nH]ncc2c1
inactive: [1] | [2] | [3] | [6] | [5]

C[C@]12CCC(=O)C=C1CC[C@@H]1[C@@H]2[C@@H](O)C[C@@]2(C)[C@H]1CC[C@]2(O)C(=O)COC(=O)CCC(=O)O
inactive: [1] | [2] | [6] | [5]

Cc1cccc(Nc2ccncc2S(=O)(=O)NC(=O)NC(C)C)c1
inactive: [1] | [2] | [3] | [6] | [5]

Source: PubChem BioAssay (EPA / NIEHS)
